Source: PubChem (National Center for Advancing Translational Sciences (NCATS))
AMA1-RON2 inh = AMA1-RON2 (P. falciparum) interaction inhibition | AlphaScreen AMA1-biotinylated RON2 peptide binding | Potency, µM (titrated, usually from 58.2 µM), inactives show at the top dose activity change, negative = inhibition, usual class: inhibitors | hit rate 0.2% among 360,000 | AID 720542;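 note: potency is the fitted concentration of half-maximal effect; 0% = vehicle wells and -100% = peptide control; nearly all actives have a fitted effect of over 45% in size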
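AMA1 (3D7) with his tag at 25 nM final met compounds first, then biotinylated RON2 peptide at 25 nM; detection used donor plus acceptor beads, 10 µg/mL apiece, read by AlphaScreen after 30 min at room temperature.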
SARS PLP yeast = blocks SARS-CoV papain-like protease in a yeast assay | Potency, µM (titrated, usually from 32.9 µM), for inactives: top-dose activity, positive = growth rescue, hits mostly activators | hit rate 0.19% among 330,000 | S. cerevisiae expressing SARS-CoV PLpro, growth rescue; calls by dose curve; note: potency is the fitted concentration of half-maximal effect; 0% is about no effect; nearly all actives have a fitted effect of over 55% in size
AmpC no deterg = inhibitors of E. coli AmpC beta-lactamase without detergent; AmpC nitrocefin hydrolysis, absorbance 480 nm, 0.0001% Triton; AID 485341; hit rate 0.52% among 330,000; P00811; Potency, µM (top dose mostly 57.1 µM), for inactives: top-dose activity change, negative = inhibition, hits mostly inhibitors;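 note: potency is the fitted concentration of half-maximal effect; plate controls were no compound for no effect and no enzyme for full effect; nearly all actives have a fitted effect of over 20% in size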
Target sequence (P00811 whole entry, looked up): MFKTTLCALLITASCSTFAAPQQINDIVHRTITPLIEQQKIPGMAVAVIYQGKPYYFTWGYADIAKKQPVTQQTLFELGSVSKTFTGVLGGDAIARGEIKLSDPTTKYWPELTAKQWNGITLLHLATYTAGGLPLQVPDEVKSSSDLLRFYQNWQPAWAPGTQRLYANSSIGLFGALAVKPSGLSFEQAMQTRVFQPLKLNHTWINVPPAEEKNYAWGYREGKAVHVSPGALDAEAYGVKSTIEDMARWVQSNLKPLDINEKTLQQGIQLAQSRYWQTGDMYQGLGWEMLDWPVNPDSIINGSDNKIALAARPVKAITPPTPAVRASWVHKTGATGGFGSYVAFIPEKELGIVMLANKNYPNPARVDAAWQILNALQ
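20 mM phosphate pH 7.0 + 0.01% (detergent screen) or 0.0001% Triton X-100; 5.3 nM AmpC reagent; cpd preinc 15 min RT; nitrocefin (800 uM stock) to start; A480 q20 s × 4 min; Activity was normalised to no-enzyme and no-compound control wells.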
AmpC detergent = AmpC beta-lactamase inhibition with detergent present; AmpC hydrolysis of nitrocefin, absorbance 480 nm, 0.01% Triton; Potency, µM (highest dose often 114 µM), for inactives: top-dose activity change, negative = inhibition, usual class: inhibitors; hit rate 0.041% among 370,000;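 note: potency is the fitted concentration of half-maximal effect; 0% = no-compound wells and -100% = no-enzyme wells; nearly all actives have a fitted effect of over 25% in size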
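AmpC (5.3 nM in the dispensed reagent) in 20 mM phosphate pH 7.0 with 0.01% (detergent screen) or 0.0001% Triton X-100 was preincubated with compounds for 15 min at room temperature. Nitrocefin was then added from an 800 uM solution, and hydrolysis was followed at 480 nm.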
Cycloheximide cs = counter-screen hit for Shiga toxin inhibitors, cycloheximide. hit rate 12% among 300,000. cell reporter, cycloheximide protein synthesis inhibition counterscreen. AID 2314. max response, %; in the data active = max response mostly above about 13%, no sharp cut-off; inactive = mostly below about 14%; note: read at 38.3 µM for the half of the compounds with a filed dose; 0% is about no effect
Shiga toxin inh = Shiga toxin inhibition. Vero cells, Shiga toxin protein synthesis inhibition reporter. inhibition, % at 38.7 µM. hit rate 9.2% among 290,000. AID 2315; in the data active = inhibition mostly above about 28%, no sharp cut-off; inactive = mostly below about 43%; note: 0% is about no effect
An asterisk follows results filed as active; ? = inconclusive; . = no result given; + = active, no number; [ ] = another dose, or the depositor's remark. This is one part of a sample in which hits are shown more often than they occur. Unless noted, calls come from the whole dose curve; as a rule, active = well fitted curve in the direction sought with a large enough effect; inconclusive = small, poorly fitted or top-dose-only effect, or another doubt; inactive = no such curve, though single readings can be large; an effect the other way counts as inactive or inconclusive.

SMILES	AMA1-RON2 inh	SARS PLP yeast	AmpC no deterg	AmpC detergent	Cycloheximide cs	Shiga toxin inh
CNC(=O)CSc1ncnc2c1cnn2-c1ccccc1	29%	-1%	-14%	5%	35*	69*
CC1CC1C(=O)Nc1nc2ccc(S(C)(=O)=O)cc2s1 (configuration not stated)	25%	-3%	-12%	4%	28*	59*
Cc1ccccc1-c1nc(CN(Cc2c(C)nn(C)c2C)C2CC2)c(C)o1	-12%	0%	256%	-1%	2	-15
CCCCN1C(=O)C(CC(=O)NCc2ccco2)CC(C(=O)N2CCCCCC2)=C1C (configuration not stated)	1%	.	.	.	.	.
O=C1/C(=C\c2ccncc2)SC(=S)N1C1CCCCC1	-1%	20%	-8%	-4%	-1	8
CCc1cc2c(=O)n(CC(C)C)cnc2s1	-11%	2%	-17%	-12%	48*	63*
Cc1cccc(C(=O)NCc2nc3ccccc3n2Cc2ccccc2Cl)c1	.	.	.	16%	.	.
CC(=O)c1cc2c(cc1NC(=O)CSc1nc3ccc(C)cc3[nH]1)OCO2	9%	15%	-16%	-2%	20*	4
COc1cc(SC)ccc1C(=O)NCc1ccc(C)cc1	3%	-14%	-26%	2%	16*	31
O=C1Nc2ccccc2/C1=C/c1ccccc1F	-6%	-3%	-50%	-7%	13*	28
CN(C)S(=O)(=O)c1ccc(Cl)c(C(=O)NCCNC(=O)c2cc(S(=O)(=O)N(C)C)ccc2Cl)c1	21%	14%	2%	-3%	-1	13
COc1ccccc1OCCC(=O)Nc1nc(C)cs1	-1%	2%	-16%	0%	15*	24
CC(=O)c1cc(C(=O)c2ccccc2)sc1Nc1ccccc1	-1%	-4%	-3%	0%	48*	61*
COC(=O)Cc1ccc(NC(=S)NCCCN2CCOCC2)cc1	-19%	0%	-9%[2.29 µM]	?	-5	-12
O=C(CCn1cccn1)Nc1ccc(-c2ccno2)cc1	-5%	1%	-15%	-12%	33*	34*
O=C(O)c1ccc(/C=C2\SC(=S)N(Nc3ccccc3)C2=O)cc1	0%	-2%	-29%	0%	24*	80*
COc1cc(/C=N/NC(=O)CSc2ccccn2)ccc1OC(C)C	8%	1%	-6%	-3%	39*	68*
CC(=O)Nc1ccc(-c2cc(NC(C)=O)n(-c3ccccc3)n2)cc1	9%	0%	-13%	-18%	-2	-18
COc1ccc(-c2ccc(C(=O)NCc3ccccc3)c3occc23)c(C)c1	-4%	.	.	.	.	.
Cc1cc(-c2ccc(C(=O)O)s2)cnc1N	-2%	-6%	-10%	1%	43*	76*
Cc1ccc(C)c(Nc2nc3c(S(=O)(=O)c4ccccc4)nnn3c3ccccc23)c1	-2%	15%	-18%	2%	-3	-6
O=C(CSc1ccc(-c2ccccn2)nn1)NC1CCCCC1	-7%	24%	-6%	-5%	14	25
CC(=O)C(N=Nc1ccccc1)(Sc1nnc(-c2ccccc2)n1-c1ccccc1)C(=O)Nc1ccccc1 (configuration not stated)	-8%	-18%	-17%	4%	1	-21
CC(C)c1nc2sc3c(=O)[nH]cnc3c2c2c1CCC2	-12%	1%	-24%	-6%	-2	32
O=C(C1COc2ccccc2O1)N1CCN(c2ccccc2Cl)CC1 (configuration not stated)	-4%	-9%	0%	-4%	-4	-5
SMILES	AMA1-RON2 inh	SARS PLP yeast	AmpC no deterg	AmpC detergent	Cycloheximide cs	Shiga toxin inh
Cc1ccc(S(=O)(=O)NCC(c2ccc(N(C)C)cc2)N2CCCC2)cc1 (configuration not stated)	.	.	.	12%	.	.
C=CCOc1ccc(C2C(C(=O)c3ccco3)=C(O)C(=O)N2c2nnc(C)s2)cc1 (configuration not stated)	34%	0%	-33%	-2%	23*	71*
Nc1[nH]c(N=NC(=O)c2ccccc2)c2ccccc12	15%	1%	-26%	-4%	53*	84*
CCN1CCN(c2ccc(NC(=O)c3ccc4c(c3)OCO4)cc2)CC1	-2%	8%	-25%	-4%	29*	56*
O=C(N/N=C/c1cccnc1)c1ccccc1	-8%	0%	-10%	-2%	25*	59*
O=[N+]([O-])NC1=NCN(Cc2ccco2)CN1Cc1ccco1	18%	-6%	-2%	-4%	3	-18
c1ccc(OCCCc2nc(-c3cccnc3)no2)cc1	11%	-2%	0%	2%	13	-15
COc1ccc2ccc(OCC(=O)N3c4ccccc4NC(=O)CC3C)cc2c1 (configuration not stated)	7%	-15%	-13%	-2%	.	.
O=C(NCc1cccnc1)c1ccc(-c2cc3ccccc3oc2=O)cc1	3%	0%	-11%	1%	39*	67*
CCOc1ccc(C2=NNC(c3cccs3)=Nc3ccc(OCC)cc32)cc1	.	-8%	-46%	-10%	4	30*
COc1cccc(C(=O)Nc2cnc(NC(=O)c3ccco3)cc2C)c1	-9%	-5%	-13%	-13%	16*	47*
Cc1cc(C)cc(NC(=O)CSc2nc(-c3cccc(Cl)c3)nc3c2Cc2c(CO)cnc(C)c2O3)c1	.	.	.	13%	.	.
CCc1cc(/C(Cc2ccc3ccccc3n2)=N\O)c(O)cc1O	65%	-12%	-49%	0%	-2	37
O=C(NCCc1ccccc1)c1cccc(Br)n1	.	.	.	.	78*	+
Cc1ccc(Nc2nc(N)nc(CSc3nc4ccccc4s3)n2)cc1	17%	-23%	30%	-3%	37*	37*
Cc1c(NC(=S)N/N=C/c2ccc([N+](=O)[O-])cc2O)c(=O)n(-c2ccccc2)n1C	-74%	19%	-24%	3%	-3	33
c1ccc2c(c1)NC1(CCCCCC1)n1c-2nc2ccccc21	16%	-18%	-32%	3%	34*	77*
CCOC(=O)CN1C(=O)S/C(=C/c2cc(C)n(-c3ccccn3)c2C)C1=O	-1%	0%	55%	-1%	59*	69*
C=CCn1c(=S)[nH]c2scc(-c3ccc(C)o3)c2c1=O	68%	-1%	-18%[11.4 µM]	?	9	-4
O=C1C(=O)c2ccccc2C(O)=C1c1cccc([N+](=O)[O-])c1	-5%	1%	-14%	5%	23*	50
COc1ccc(NS(=O)(=O)c2ccc(NC(=S)NC(=O)c3ccc(F)cc3)cc2)nn1	8%	-6%	-29%	-7%	-2	7
CCOc1ccc(-c2cc(-c3nc(-c4cc(OC)c(OC)c(OC)c4)no3)[nH]n2)cc1	.	.	.	1%	.	.
O=C(NNC(=S)Nc1ccc(F)c(Cl)c1)c1ccccc1Br	21%	-2%	-43%	0%	12	43*
O=C(COC(=O)C1CCCCC1)Nc1cccc(F)c1	11%	-14%	-22%	.	.	.
O=[N+]([O-])c1cc(-c2cnc3ccccc3n2)ccc1Oc1ccc(Br)cc1	-7%	5%	-28%	-5%	29*	111*
O=C(O)CSc1nc2c(cnn2-c2ccccc2)c(=O)n1-c1ccc(Br)cc1	-6%[2.32 µM]	-10%	-14%	?	-3	-8
COc1ccc(/C=N/OC(=O)Nc2ccccc2OC)cc1	5%	-3%	-23%	-1%	42*	94*
